We go through 39 compounds from PubChem BioAssay (NCATS).

Structures are written as SMILES. Records with an inconclusive call do not appear. Where a call stands in place of a potency, no number is given. Active and inactive are the calls of the source. Calls follow the shape of the full dose curve.

Sequence of Nucleoprotein (Lymphocytic choriomeningitis virus (strain Armstrong)) (P09992 whole entry, looked up): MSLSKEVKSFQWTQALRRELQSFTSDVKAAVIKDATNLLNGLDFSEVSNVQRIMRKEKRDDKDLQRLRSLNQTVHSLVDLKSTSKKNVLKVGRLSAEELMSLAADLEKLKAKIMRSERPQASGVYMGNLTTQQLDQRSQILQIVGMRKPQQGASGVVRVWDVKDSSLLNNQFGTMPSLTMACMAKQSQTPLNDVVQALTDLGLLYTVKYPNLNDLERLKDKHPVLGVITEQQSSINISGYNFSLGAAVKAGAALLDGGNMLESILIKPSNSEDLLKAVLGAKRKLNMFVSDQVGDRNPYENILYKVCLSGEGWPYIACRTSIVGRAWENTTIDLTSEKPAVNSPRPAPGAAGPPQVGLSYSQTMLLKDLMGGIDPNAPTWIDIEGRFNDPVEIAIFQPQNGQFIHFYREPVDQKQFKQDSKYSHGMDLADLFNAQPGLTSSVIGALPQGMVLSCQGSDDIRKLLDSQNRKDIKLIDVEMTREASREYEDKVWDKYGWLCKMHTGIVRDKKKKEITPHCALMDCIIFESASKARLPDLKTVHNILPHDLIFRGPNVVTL

This experiment addresses Nucleoprotein (Lymphocytic choriomeningitis virus (strain Armstrong)) (UniProt P09992). In words: qHTS for Inhibitors of the Functional Ribonucleoprotein Complex (vRNP) of Lymphocytic Choriomeningitis Arenaviruses (LCMV): LCMV Primary Screen - GLuc reporter signal (AID 1347086). Also: nearly all actives have a fitted effect of over 70% in size. Conditions: LCMV minigenome vRNP cell assay, Gaussia luciferase reporter; series mostly up to 57.5 µM. For orientation: In qHTS, concentration-response curves come from the screen itself.
As to `COc1cc([C@H]2Oc3cc([C@H]4Oc5cc(O)cc(O)c5C(=O)[C@@H]4O)ccc3O[C@@H]2CO)ccc1O`, the Potency entry is “inactive”.

On to `CCN(CC)CCN`, for which the Potency entry is “inactive”.

On to `Cc1cccc(N(C)C(=S)Oc2ccc3ccccc3c2)c1`, for which the Potency result was “inactive”.

`Nc1ccc(C(=O)N2CC3CC(CN(Cc4ccccc4)C3)C2)cc1`: the Potency entry is “inactive”.

`OCC(CO)N[C@H]1C[C@](O)(CO)[C@@H](O)[C@H](O)[C@H]1O`: the Potency entry was “inactive”.

With `C[C@H]1COc2c(C3(N)CC3)c(F)cc3c(=O)c(C(=O)O)cn1c23`, the Potency result is “inactive”.

Take `NCC1CCC(C(=O)Oc2ccc(CCC(=O)O)cc2)CC1` (centres undefined): the Potency entry is “inactive”.

Regarding `CC(=O)Nc1cccc(O)c1`, the Potency result was “inactive”.

With `CCC1Nc2cc(Cl)c(S(N)(=O)=O)cc2S(=O)(=O)N1` (centres undefined), the Potency result was “inactive”.

As for `NS(=O)(=O)c1cc2c(cc1Cl)NC(C1CC3C=CC1C3)NS2(=O)=O` (centres undefined), the Potency entry was “inactive”.

As for `Nc1c2c(nc3c1CCC3)CCCC2`, the Potency entry was “inactive”.

In the case of `N#Cc1cc(NC(=O)C(=O)O)c(Cl)c(NC(=O)C(=O)O)c1`, the Potency result was “inactive”.

As to `CCOC(=O)c1cccc(N)c1`, the Potency entry is “inactive”.

`CSc1ccc2c(c1)C(N1CCN(C)CC1)Cc1ccccc1S2` (centres undefined): the Potency result is “inactive”.

As for `FC(F)(F)C(F)(F)C(F)(F)C(F)(F)C(F)(F)C(F)(F)C(F)(F)C(F)(F)Br`, the Potency entry was “inactive”.

Regarding `Cc1ccc(CCn2c3c(c4cc(Cl)ccc42)CN(C)CC3)cn1`, the Potency result was “inactive”.

For `CCN(CC)CCNC(=O)c1cc(Br)c(N)cc1OC`, the Potency result was “inactive”.

With `O=C(Cn1ccnc1[N+](=O)[O-])NCCO`, the Potency result was “inactive”.

`CC(=O)N1C[C@H](O)C[C@H]1C(=O)O`: the Potency result is “inactive”.

As to `Cc1ccc(Cl)c(OCC(O)CNC(C)(C)C)c1` (centres undefined), the Potency entry was “inactive”.

On to `CCN(CC)C(=O)Nc1ccc(OCC(O)CNC(C)(C)C)c(C(C)=O)c1` (centres undefined), for which the Potency result is “inactive”.

Regarding `CN(C(=O)CCCOc1ccc2[nH]c(=O)ccc2c1)C1CCCCC1`, the Potency result was “inactive”.

In the case of `CC(C)NCC(O)COc1ccc(COCCOC(C)C)cc1` (centres undefined), the Potency result was “inactive”.

Consider `Brc1c(NC2=NCCN2)ccc2nccnc12`, for which the Potency entry is “inactive”.

As to `CNC(=O)Oc1ccc2c(c1)[C@]1(C)CCN(C)[C@@H]1N2C`, the Potency result is “inactive”.

For `CC(=O)SC[C@@H](Cc1ccccc1)C(=O)NCC(=O)OCc1ccccc1`, the Potency entry was “inactive”.

Regarding `CC(=O)CCC(=O)O`, the Potency result was “inactive”.

For `Oc1c(I)cc(Cl)c2cccnc12`, the Potency result was “inactive”.

As to `CCN[C@H]1C[C@H](C)S(=O)(=O)c2sc(S(N)(=O)=O)cc21`, the Potency entry was “inactive”.

As to `C1CCC(C(CC2CCCCN2)C2CCCCC2)CC1` (centres undefined), the Potency result was “inactive”.

Turning to `C[N+]1(CC2COC(c3ccccc3)(C3CCCCC3)O2)CCCCC1` (centres undefined), the Potency entry is “inactive”.

For `CN1C(=O)CC(c2ccccc2)C1=O` (centres undefined), the Potency entry was “inactive”.

`CCc1cc2cc(OC)c(OC)cc2c(Cc2ccccc2)n1`: the Potency entry was “inactive”.

`CN1CCN(CCCN2c3ccccc3Sc3ccc(S(=O)(=O)N(C)C)cc32)CC1`: the Potency entry is “inactive”.

Regarding `CC(=O)c1ccc2c(c1)N(CCCN1CCC(CCO)CC1)c1ccccc1S2`, the Potency result was “inactive”.

`O=C(CCN1CCN2CCCC2C1)N1c2ccccc2Sc2ccc(Cl)cc21` (centres undefined): the Potency entry is “inactive”.

In the case of `C#C[C@]1(OC(C)=O)CC[C@H]2[C@@H]3CCC4=C/C(=N/O)CC[C@@H]4[C@H]3CC[C@@]21CC`, the Potency entry was “inactive”.

Regarding `Nc1nc(=O)n([C@@H]2O[C@H](CO)[C@@H](O)[C@@H]2F)cc1I`, the Potency result was “inactive”.

Consider `Cc1c(C)c2c(c(C)c1OC(=O)CCC(=O)OCCO)CC[C@@](C)(CCC[C@H](C)CCC[C@H](C)CCCC(C)C)O2`, for which the Potency result was “inactive”.
